# Assay results: PubChem BioAssay (Tox21)
# Several values for one entry are separate records, joined by “and”; a condition that tells them apart may be missing. Identical values can stand only once. Values without a mark were called inactive. Entries that show only a call come without a potency. Activity calls are given as the source filed them. Unless noted, calls follow the shape of the dose curve; as a rule, active = well fitted curve in the direction sought with a large enough effect in the repeat runs; inconclusive = weak or mixed curves; inactive = no such curve, though single readings can be large; an effect the other way counts as inactive or inconclusive.
# Tests used:
# [1] = qHTS assay to identify small molecule antagonists of the thyroid receptor (TR) signaling pathway - cell viability counter screen (AID 743064); also: nearly all actives have a fitted effect of over 50% in size
# Procedure, shortened: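 Rat GH3 pituitary tumor cells stably expressing two TR response elements driving luciferase were plated, rested 4 h, then dosed with library compounds and T3 (1 nM final). After 23.5 h at 37 °C, CellTiter-Fluor was added for 30 min and fluorescence recorded.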
# [2] = test system: thyroid hormone receptor (rat, GH3 cells); assay: qHTS assay to identify small molecule agonists of the thyroid receptor (TR) signaling pathway (AID 743066; calls by dose curve; also: potency is read from the fitted curve at half-maximal effect)
# [3] = target: Estrogen receptor (Homo sapiens) (UniProt P03372); assay: qHTS assay to identify small molecule antagonists of the estrogen receptor alpha (ER-alpha) signaling pathway (AID 743069; active = well fitted curve in the direction sought with a large enough effect in the signal ratio in the repeat runs, not every such curve was filed as active; inconclusive = weak or mixed curves, or effect the other way; inactive = no such curve, though single readings can be large or run the other way; the % refers to the signal ratio)
# Sequence of Estrogen receptor (Homo sapiens) (P03372 whole entry, looked up): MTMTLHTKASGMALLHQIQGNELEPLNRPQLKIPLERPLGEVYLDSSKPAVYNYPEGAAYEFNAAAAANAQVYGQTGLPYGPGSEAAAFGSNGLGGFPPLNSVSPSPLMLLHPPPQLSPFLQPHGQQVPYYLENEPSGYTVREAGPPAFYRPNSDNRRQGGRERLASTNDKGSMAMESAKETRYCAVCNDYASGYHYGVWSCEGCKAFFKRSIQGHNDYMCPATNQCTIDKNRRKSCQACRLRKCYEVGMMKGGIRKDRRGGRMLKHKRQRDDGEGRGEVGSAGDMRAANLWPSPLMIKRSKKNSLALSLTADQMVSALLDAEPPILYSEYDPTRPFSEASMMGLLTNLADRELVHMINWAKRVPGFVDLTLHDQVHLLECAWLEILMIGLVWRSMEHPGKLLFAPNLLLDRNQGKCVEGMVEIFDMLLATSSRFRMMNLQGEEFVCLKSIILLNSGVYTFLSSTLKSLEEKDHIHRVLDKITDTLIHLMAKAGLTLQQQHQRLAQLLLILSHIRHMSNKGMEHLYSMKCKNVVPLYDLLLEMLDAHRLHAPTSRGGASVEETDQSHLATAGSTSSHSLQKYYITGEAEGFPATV
# Procedure, shortened: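 Estradiol-stimulated ER-alpha-UAS-bla HEK293 cells, 18 hr compound exposure at 37C. LiveBLAzer B/G substrate, 2 hr RT, fluorescence read.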
# [4] = qHTS assay to identify small molecule antagonists of the estrogen receptor alpha (ER-alpha) signaling pathway - cell viability counter screen (AID 743074; calls by dose curve;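 also: HEK293 cells carrying ER-alpha-UAS-bla reporter stimulated with 17beta-estradiol; nearly all actives have a fitted effect of over 45% in size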)
# [5] = target: Estrogen receptor (Homo sapiens) (UniProt P03372); assay: qHTS assay to identify small molecule agonists of the estrogen receptor alpha (ER-alpha) signaling pathway (AID 743075; calls by dose curve;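 also: HEK293 GripTite cells with ER-alpha and UAS-driven beta-lactamase reporter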; also: potency is read from the fitted curve at half-maximal effect)
# [6] = target: Estrogen receptor (Homo sapiens) (UniProt P03372); assay: qHTS assay to identify small molecule agonists of the estrogen receptor alpha (ER-alpha) signaling pathway using the BG1 cell line (AID 743079); details: BG1Luc4E2 cells, ERE-luciferase agonist, 22 h; also: nearly all actives have a fitted effect of over 20% in size; also: potency is read from the fitted curve at half-maximal effect
# [7] = qHTS assay to identify small molecule antagonists of the estrogen receptor alpha (ER-alpha) signaling pathway using the BG1 cell line (AID 743080; calls by dose curve;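 also: BG1 cells stimulated with 17beta-estradiol alongside compound; nearly all actives have a fitted effect of over 25% in size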; also: potency is read from the fitted curve at half-maximal effect)
# Procedure, shortened: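 Luminescence from a 4×ERE-luciferase reporter in BG1-Luc-4E2 cells served as read-out. Cells, pre-cultured 5 days in stripped-serum phenol-red-free medium, were exposed to compound with 17beta-estradiol co-stimulation for 21.5 h at 37 C.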
# [8] = qHTS assay to identify small molecule antagonists of the estrogen receptor alpha (ER-alpha) signaling pathway using the BG1 cell line - cell viability counter screen (AID 743081);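 also: compound given together with 17beta-estradiol as the ER stimulus; nearly all actives have a fitted effect of over 45% in size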; also: potency is read from the fitted curve at half-maximal effect
# Aromatase (Homo sapiens) = Aromatase (Homo sapiens) (UniProt P11511); assay: qHTS assay to identify aromatase inhibitors (AID 743083); also: nearly all actives have a fitted effect of over 55% in size
# Sequence of Aromatase (Homo sapiens) (P11511 whole entry, looked up): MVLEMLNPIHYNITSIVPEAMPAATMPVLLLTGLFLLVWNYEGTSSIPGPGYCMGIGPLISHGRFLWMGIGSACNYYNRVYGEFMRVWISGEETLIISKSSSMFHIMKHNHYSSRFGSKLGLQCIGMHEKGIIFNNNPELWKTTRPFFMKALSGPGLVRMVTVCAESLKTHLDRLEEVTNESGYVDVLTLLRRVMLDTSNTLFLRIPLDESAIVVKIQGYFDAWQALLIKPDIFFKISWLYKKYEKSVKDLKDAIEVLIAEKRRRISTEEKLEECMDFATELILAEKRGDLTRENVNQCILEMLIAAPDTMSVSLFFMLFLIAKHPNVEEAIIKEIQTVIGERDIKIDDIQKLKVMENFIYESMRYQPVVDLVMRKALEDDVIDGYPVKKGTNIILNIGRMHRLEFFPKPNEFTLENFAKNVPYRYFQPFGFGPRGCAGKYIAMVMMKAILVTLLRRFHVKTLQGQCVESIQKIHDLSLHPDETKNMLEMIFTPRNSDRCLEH
compound,measurement,setting,value
Cc1cccc2sc3nncn3c12,Potency,[1],inactive
same,Potency,[2],inactive
same,Potency,[3],inactive
same,Potency,[4],inactive
same,Potency,[5],inactive
same,activation,[6]; at 70.3 µM (top of the series),13.8%
same,Potency,[7],inactive
same,Potency,[8],inactive
same,Potency,Aromatase (Homo sapiens),inactive
Cc1ccc(-c2nc3ccc(C)cn3c2CC(=O)N(C)C)cc1,Potency,[1],inactive
same,Potency,[2],inactive
same,Potency,[4],inactive
same,Potency,[5],inactive
same,activation,[6]; at 70.3 µM (top of the series),15.6%
same,Potency,[7],inactive
same,Potency,[8],inactive
same,Potency,Aromatase (Homo sapiens),inactive
CC(C)(C)C(=O)C(Cl)Cl,Potency,[1],inactive
same,Potency,[2],inactive
same,Potency,[4],inactive
same,Potency,[8],inactive
CC(C)N(Cc1ccccc1)C(=O)C(C)(C)C,Potency,[1],inactive
same,Potency,[2],inactive
same,Potency,[4],inactive
same,Potency,[8],inactive
same,Potency,Aromatase (Homo sapiens),inactive
CCOC(=O)c1ncn2c1CN(C)C(=O)c1c(I)cccc1-2,Potency,[1],inactive
same,Potency,[2],inactive
same,Potency,[3],inactive
same,Potency,[4],inactive
same,Potency,[5],inactive
same,activation,[6]; at 70.3 µM (top of the series),-3.09%
same,Potency,[7],inactive
same,Potency,[8],inactive
same,Potency,Aromatase (Homo sapiens),inactive
CCOC1Oc2ccc(OS(C)(=O)=O)cc2C1(C)C (stereo not drawn),Potency,[1],inactive
same,Potency,[2],inactive
same,Potency,[3],inactive
same,Potency,Aromatase (Homo sapiens),inactive
ClCC1CO1 (stereo not drawn),Potency,[1],inactive
same,Potency,[2],inactive
same,Potency,[3],inactive
same,Potency,[4],inactive
same,Potency,[5],inactive
same,activation,[6]; at 70.3 µM (top of the series),-1.3% and 13.9%
same,Potency,[7],inactive
same,Potency,[8],inactive
same,Potency,Aromatase (Homo sapiens),inactive
ClCCCCCCCl,Potency,[1],inactive
same,Potency,[2],inactive
same,Potency,[4],inactive
same,Potency,[8],inactive
same,Potency,Aromatase (Homo sapiens),inactive
CCCCCCC(=O)CCCCCC/C=C/C[C@@H](O)[C@H](O)[C@@](N)(CO)C(=O)O,Potency,[1],inactive
same,Potency,[2],inactive
same,Potency,[3],inactive
same,Potency,[4],inactive
same,Potency,[5],inactive
same,activation,[6]; at 70.3 µM (top of the series),-8.98% and -0.434%
same,Potency,[7],inactive
same,Potency,[8],inactive
same,Potency,Aromatase (Homo sapiens),inactive
C[C@]12C=CC(=O)C=C1CC[C@@H]1[C@@H]2CC[C@@]2(C)[C@H]1CC[C@]2(C)O,Potency,[1],inactive
same,Potency,[2],inactive
same,Potency,[4],inactive
same,Potency,[5],425 nM [inconclusive] (active)
same,Potency,[6],150 nM (active)
same,Potency,[7],inactive
same,Potency,[8],inactive
same,Potency,Aromatase (Homo sapiens),inactive
CCN(CCO)CCO,Potency,[1],inactive
same,Potency,[2],inactive
same,Potency,[3],inactive
same,Potency,[4],inactive
same,Potency,[5],inactive
same,activation,[6]; at 70.3 µM (top of the series),-3.36%
same,Potency,[7],inactive
same,Potency,[8],inactive
same,Potency,Aromatase (Homo sapiens),inactive
O=C(Cl)CCl,Potency,[1],inactive
same,Potency,[2],inactive
same,Potency,[3],inactive
same,Potency,[4],inactive
same,Potency,[5],inactive
same,activation,[6]; at 95 µM (top of the series),0.754%
same,Potency,[7],inactive
same,Potency,[8],inactive
same,Potency,Aromatase (Homo sapiens),inactive
O=S1(=O)OCCO1,Potency,[1],inactive
same,Potency,[2],inactive
same,Potency,[4],inactive
same,Potency,[8],inactive
same,Potency,Aromatase (Homo sapiens),inactive
CCC1(c2ccccc2)CCC(=O)NC1=O (stereo not drawn),Potency,[1],inactive
same,Potency,[2],inactive
same,Potency,[3],inactive
same,Potency,[4],inactive
same,Potency,[5],inactive
same,activation,[6]; at 70.3 µM (top of the series),2.78%
same,Potency,[7],inactive
same,Potency,Aromatase (Homo sapiens),inactive
CN=CNc1ccc(C)cc1C,Potency,[1],inactive
same,Potency,[2],inactive
same,Potency,[3],inactive
same,Potency,[4],inactive
same,Potency,[5],inactive
same,activation,[6]; at 70.3 µM (top of the series),15.7%
same,Potency,[7],inactive
same,Potency,[8],inactive
same,Potency,Aromatase (Homo sapiens),inactive
CCCC(C)C1(CC)C(=O)N=C(S)NC1=O (stereo not drawn),Potency,[1],inactive
same,Potency,[2],inactive
same,Potency,[4],inactive
same,Potency,[8],inactive
same,Potency,Aromatase (Homo sapiens),inactive
CCCCCCCCSC(=O)Oc1cc(Cl)nnc1-c1ccccc1,Potency,[1],inactive
same,Potency,[2],inactive
same,Potency,[4],inactive
same,Potency,[5],inactive
same,activation,[6]; at 70.3 µM (top of the series),3.18%
same,Potency,[7],inactive
same,Potency,[8],inactive
same,Potency,Aromatase (Homo sapiens),inactive
O=P(O)(O)c1ccccc1,Potency,[1],inactive
same,Potency,[2],inactive
same,Potency,[3],inactive
same,Potency,[4],inactive
same,Potency,[5],inactive
same,activation,[6]; at 70.3 µM (top of the series),0.284%
same,Potency,[7],inactive
same,Potency,[8],inactive
same,Potency,Aromatase (Homo sapiens),inactive
N[C@@H](Cc1ccc(Oc2cc(I)c(O)c(I)c2)c(I)c1)C(=O)O,Potency,[1],inactive
same,Potency,[2],168 nM (active)
same,Potency,[3],inactive
same,Potency,[4],inactive
same,Potency,[5],inactive
same,activation,[6]; at 70.3 µM (top of the series),-1.5%
same,Potency,[7],inactive
same,Potency,[8],inactive
same,Potency,Aromatase (Homo sapiens),inactive
CCSC(=O)Cl,Potency,[1],inactive
same,Potency,[2],inactive
same,Potency,[3],inactive
same,Potency,[4],inactive
same,Potency,[5],inactive
same,Potency,[7],inactive
same,Potency,[8],inactive
same,Potency,Aromatase (Homo sapiens),inactive
CC1N=C(N)OC1c1ccccc1 (stereo not drawn),Potency,[1],inactive
same,Potency,[2],inactive
same,Potency,[3],inactive
same,Potency,[5],inactive
same,activation,[6]; at 70.3 µM (top of the series),10.7%
same,Potency,[7],inactive
same,Potency,Aromatase (Homo sapiens),inactive
C[C@@H](N)[C@@H](O)c1ccccc1,Potency,[1],inactive
same,Potency,[2],inactive
same,Potency,[4],inactive
same,Potency,[8],inactive
same,Potency,Aromatase (Homo sapiens),inactive
Cc1ccc2c(c1)C1CN(C)CCC1N2 (stereo not drawn),Potency,[1],inactive
same,Potency,[2],inactive
same,Potency,[3],inactive
same,Potency,[4],inactive
same,Potency,[5],inactive
same,activation,[6]; at 70.3 µM (top of the series),-4.51%
same,Potency,[7],inactive
same,Potency,[8],inactive
same,Potency,Aromatase (Homo sapiens),inactive
CC(Cl)(Cl)Cl,Potency,[1],inactive
same,Potency,[2],inactive
same,Potency,[4],inactive
same,Potency,[8],inactive
same,Potency,Aromatase (Homo sapiens),inactive
CCOC(=O)CC(SP(=S)(OC)OC)C(=O)OCC (stereo not drawn),Potency,[1],inactive
same,Potency,[2],inactive
same,Potency,[3],inactive
same,Potency,[4],inactive
same,Potency,[5],inactive
same,Potency,[7],inactive
same,Potency,[8],inactive
same,Potency,Aromatase (Homo sapiens),inactive
CC[C@@H](CO)NC(=O)[C@@H]1C=C2c3cccc4c3c(cn4C)C[C@H]2N(C)C1,Potency,[1],inactive
same,Potency,[2],inactive
same,Potency,[4],inactive
same,Potency,[5],inactive
same,activation,[6]; at 70.3 µM (top of the series),13.7%
same,Potency,[7],inactive
same,Potency,[8],inactive
same,Potency,Aromatase (Homo sapiens),inactive
Clc1cc2c(cc1Cl)Oc1cc(Cl)c(Cl)cc1O2,"activity change, negative = cytotoxic",[1],5.73% [at 0.341 µM]
same,activation,[2],-1.12% [at 0.329 µM]
same,"activity, negative = inhibition",[3],-7.88% [at 0.274 µM]
same,"activity, negative = cytotoxicity",[4],14.4% [at 0.274 µM]
same,activation,[5],-4.62% [at 0.274 µM]
same,activation,[6]; at 0.341 µM (top of the series),-0.247%
same,Potency,[7],0.7 nM (active)
same,"activity change, negative = cytotoxicity",[8],-0.0382% [at 0.341 µM]
OCC(Cl)CCl (stereo not drawn),Potency,[1],inactive
same,Potency,[2],inactive
same,Potency,[3],inactive
same,Potency,[4],inactive
same,Potency,[5],inactive
same,activation,[6]; at 70.3 µM (top of the series),3.3%
same,Potency,[7],inactive
same,Potency,[8],inactive
same,Potency,Aromatase (Homo sapiens),inactive
Cn1c(CCCC(=O)O)nc2cc(N(CCCl)CCCl)ccc21,Potency,[1],inactive
same,Potency,[2],inactive
same,Potency,[3],inactive
same,Potency,[4],inactive
same,Potency,[5],inactive
same,activation,[6]; at 70.3 µM (top of the series),-7.85%
same,Potency,[7],inactive
same,Potency,[8],1060 nM (active)
same,Potency,Aromatase (Homo sapiens),inactive
CCN[C@@H](C)Cc1cccc(C(F)(F)F)c1,Potency,[1],inactive
same,Potency,[2],inactive
same,Potency,[3],inactive
same,Potency,[4],inactive
same,Potency,[5],inactive
same,activation,[6]; at 70.3 µM (top of the series),-18%
same,Potency,[7],inactive
same,Potency,[8],inactive
same,Potency,Aromatase (Homo sapiens),inactive
COP(=O)(O)OC,Potency,[1],inactive
same,Potency,[2],inactive
same,Potency,[3],inactive
same,Potency,[4],inactive
same,Potency,[5],inactive
same,activation,[6]; at 95 µM (top of the series),-8.98%
same,Potency,[7],inactive
same,Potency,[8],inactive
same,Potency,Aromatase (Homo sapiens),inactive
O=P(O)(O)CN(CP(=O)(O)O)CP(=O)(O)O,Potency,[1],inactive
same,Potency,[2],inactive
same,Potency,[3],inactive
same,Potency,[4],inactive
same,Potency,[5],inactive
same,activation,[6]; at 32.5 µM (top of the series),11.2%
same,Potency,[7],inactive
same,Potency,[8],inactive
same,Potency,Aromatase (Homo sapiens),inactive
CC(C)(C)NC[C@H](O)c1ccc(O)cc1Cl,Potency,[1],inactive
same,Potency,[2],inactive
same,Potency,[4],inactive
same,Potency,[8],inactive
same,Potency,Aromatase (Homo sapiens),inactive
BrCCc1ccccc1,Potency,[1],inactive
same,Potency,[2],inactive
same,Potency,[4],inactive
same,Potency,[8],inactive
same,Potency,Aromatase (Homo sapiens),inactive
CCOP(=S)(OCC)Oc1ccc(Cl)cc1Cl,Potency,[1],inactive
same,Potency,[2],inactive
same,Potency,[3],inactive
same,Potency,[4],inactive
same,Potency,[5],inactive
same,Potency,[7],inactive
same,Potency,[8],inactive
same,Potency,Aromatase (Homo sapiens),inactive
CC#Cc1cc(C)nc(Nc2ccccc2)n1,Potency,[1],inactive
same,Potency,[2],inactive
same,Potency,[3],inactive
same,Potency,[5],inactive
same,Potency,[8],inactive
same,Potency,Aromatase (Homo sapiens),inactive
